Read-out in assay [1]: Tissue Factor, F3 (gene 2152)
The experiment in a line: BSK_CASM3C_TissueFactor: BioMAP Diversity Plus: CASM3C Assay for Tissue Factor Biomarker Activity (AID 2283052).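 Further: cell surface tissue factor protein level read by ELISA.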 Particulars: primary human coronary artery smooth muscle cells; actives raise or lower the signal.

Read-out in assay [2]: Interferon-gamma inducible Protein 10 (IP10), CXCL10 (gene 3627)
The experiment in a line: BSK_hDFCGF_IP10: BioMAP Diversity Plus: hDFCGF Assay for Interferon-gamma inducible Protein 10 (IP10) Biomarker Activity (AID 2283053). Particulars: primary human foreskin fibroblasts; actives raise or lower the signal. An outline of the steps: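 Chemical-treated human skin fibroblasts (primary) were sampled at 24 h for IP-10 by ELISA. Both increases and decreases relative to DMSO were scored.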

Read-out in assay [3]: Urokinase-type plasminogen activator receptor (uPAR), PLAUR (gene 5329)
Description: BSK_CASM3C_uPAR: BioMAP Diversity Plus: CASM3C Assay for Urokinase-type plasminogen activator receptor (uPAR) Biomarker Activity (AID 2283054).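 Further: cell-surface uPAR protein level quantified by ELISA.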 Particulars: primary human coronary artery smooth muscle cells; actives raise or lower the signal.

Read-out in assay [4]: Vascular cell adhesion molecule 1 (VCAM1), VCAM1 (gene 7412)
Description: BSK_CASM3C_VCAM1: BioMAP Diversity Plus: CASM3C Assay for Vascular cell adhesion molecule 1 (VCAM1) Biomarker Activity (AID 2283055).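 Further: VCAM-1 protein level quantified by ELISA on the cells.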 Particulars: primary human coronary artery smooth muscle cells; actives raise or lower the signal.

Read-out in assay [5]: Collagen III, COL3A1 (gene 1281)
The experiment in a line: BSK_hDFCGF_CollagenIII: BioMAP Diversity Plus: hDFCGF Assay for Collagen III Biomarker Activity (AID 2283056). Particulars: primary human foreskin fibroblasts; actives raise or lower the signal. Summed up:
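hDFCGF primary human dermal fibroblasts; 24 h chemical exposure; collagen III by ELISA; bidirectional curve fit vs DMSO baseline (gain or loss of signal).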

Read-out in assay [6]: Epidermal growth factor receptor (EGFR), EGFR (gene 1956)
Description: BSK_hDFCGF_EGFR: BioMAP Diversity Plus: hDFCGF Assay for Epidermal growth factor receptor (EGFR) Biomarker Activity (AID 2283057). Particulars: primary human foreskin fibroblasts; actives raise or lower the signal. Summed up: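 Cell-based multiplexed assay in primary human foreskin fibroblasts. EGFR is read by ELISA 24 h after treatment and compared with DMSO controls.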

Assay [7] in a line: BSK_hDFCGF_Proliferation: Cell Proliferation Assessment in the BioMAP Diversity Plus: hDFCGF Assay (AID 2283059).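 Further: curves fitted for both rise and fall of signal versus DMSO baseline.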 Particulars: primary human foreskin fibroblasts. Summed up: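 Steps: dose primary human dermal fibroblasts (foreskin); […] fix in 10% TCA; stain with 0.1% SRB; read 560 nm; fit gain or loss of signal against DMSO.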
Read-out in assay [8]: Macrophage colony-stimulating factor (MCSF), CSF1 (gene 1435)
Description: BSK_hDFCGF_MCSF: BioMAP Diversity Plus: hDFCGF Assay for Macrophage colony-stimulating factor (MCSF) Biomarker Activity (AID 2283060). Particulars: primary human foreskin fibroblasts; actives raise or lower the signal. Summed up: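 ELISA read-out of M-CSF in human dermal foreskin fibroblast cultures, 24 h after chemical dosing; gain or loss of signal fitted bidirectionally relative to DMSO baseline.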

Assay [9] is described as follows: BSK_hDFCGF_SRB: Viability Assessment in the BioMAP Diversity Plus: hDFCGF Assay (AID 2283061).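 Further: cells exposed to compound for 24 h before the read.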 Particulars: primary human foreskin fibroblasts. Summed up: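 Primary human foreskin fibroblasts; 24 h post-dose; fixed 10% TCA, stained 0.1% SRB, A560 read; total protein as overt cytotoxicity measure; curves fit bidirectionally vs DMSO control.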
Read-out in assay [10]: Interleukin-8 (IL8), CXCL8 (gene 3576)
Description: BSK_hDFCGF_IL8: BioMAP Diversity Plus: hDFCGF Assay for Interleukin-8 (IL8) Biomarker Activity (AID 2283058). Particulars: primary human foreskin fibroblasts; actives raise or lower the signal. An outline of the steps:
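ELISA read-out of IL-8 from primary human foreskin fibroblast cultures taken 24 h after dosing; values are bidirectional fits relative to DMSO vehicle.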

Consider 14 compounds from PubChem BioAssay (EPA / NIEHS).

Structures are written as SMILES. Several values for one entry are separate records, joined by “and”; a condition that tells them apart may be missing. Equal values may be shown once. The source holds several records for some structures; these can differ, active in one and inactive in another. Activity calls are given as the source filed them. How the source made its calls: active means hit-call score of the fitted dose curve at least 0.9, where 1 is the maximum; inactive means score below 0.9.

As to `CCCCCCC(C)OC(=O)COc1nc(F)c(Cl)c(N)c1Cl` (stereo not given), the result in [1], in assay [3] and in [6] was inactive. Besides, the AC50 (in general, the concentration at which the activity in the assay is half-maximal) in assay [2] is 13.5 µM (active); in assay [4] it was 32.8 µM (active); in [5], 20 µM (active); in [7] it was 6.82 µM (active); in assay [8] it was 13.8 µM (active); in assay [9], 14.9 µM (active).
Take `CCCCC(CC)CN1C(=O)C2C3C=CC(C3)C2C1=O` (stereo not given): the result in assay [1], in [3], in [4], in assay [6], in [10] and in [9] was inactive. Besides, the AC50 is 3.97 µM (active) in [2], 30 µM (active) in assay [5], 29.6 µM (active) in assay [7] and 20 µM (active) in assay [8].
On to `CCOC(=O)c1ccc(O)cc1`, for which the outcome in assay [1], in assay [2], in assay [3], in assay [4], in assay [5] and in assay [6] was inactive. The result in assay [10], in [7], in assay [8] and in [9] was inactive.
As to `O=C(c1ccc(O)cc1O)c1ccc(O)cc1O`, the result in assay [1], in assay [2], in assay [3], in [4], in [5] and in assay [6] was inactive. In addition, the result in assay [10], in assay [7], in [8] and in assay [9] was inactive.
For `CSC(=O)c1cccc2nnsc12`, the outcome in assay [1], in assay [2], in assay [3], in [4], in assay [5] and in assay [6] was inactive. Also, the result in assay [7], in [8] and in assay [9] was inactive.
With `CCOC(=O)COc1cc(-n2ncc(C(F)(F)F)c(C)c2=O)c(F)cc1Cl`, the result in assay [1], in assay [2], in assay [3], in [4], in assay [5] and in [6] was inactive. Besides, the outcome in assay [10], in assay [7], in assay [8] and in assay [9] was inactive.
For the compound `CCCCOCCOCCOCc1cc2c(cc1CCC)OCO2`, the outcome in assay [1], in assay [2], in assay [4] and in [6] was inactive. Further, the AC50 in assay [3] was 20 µM (active); in [5], 20 µM (active); in [7], 31 µM (active); in assay [8] it was 12.9 µM (active); in [9], 25.3 µM (active).
Take `CC(C)(c1ccc(O)cc1)c1ccc(O)cc1`: the result in assay [1], in [2], in assay [3], in assay [4], in assay [5] and in assay [6] was inactive. Moreover, the outcome in assay [8] and in assay [9] was inactive. Moreover, the AC50 in assay [2] is 14.4 µM (active); in assay [5] it was 6.87 µM (active) and 25.7 µM (active); in [7] it was 26.2 µM (active) [middle of 4 runs].
As for `COc1nc(C)nc(NC(=O)NS(=O)(=O)c2ccccc2OCCCl)n1`, the result in assay [1], in assay [2], in assay [3], in assay [4], in [5] and in [6] was inactive. Moreover, the outcome in assay [10], in assay [7], in [8] and in [9] was inactive.
For the compound `COC(=O)c1ccc(I)cc1S(=O)(=O)NC(=O)Nc1nc(C)nc(OC)n1`, the outcome in assay [1], in [2], in [3], in [4], in assay [5] and in assay [6] was inactive. The outcome in assay [10], in assay [7], in assay [8] and in [9] was inactive.
`N[C@@H](Cc1cc(I)c(Oc2ccc(O)c(I)c2)c(I)c1)C(=O)O`: the result in assay [1], in assay [2], in assay [3], in assay [4], in assay [5] and in assay [6] was inactive. Besides, the outcome in assay [10], in assay [8] and in [9] was inactive. Besides, the AC50 in assay [7] was 8.65 µM (active).
As for `Oc1ccc(C(c2ccc(O)cc2)C(Cl)(Cl)Cl)cc1`, the outcome in [1] and in assay [4] was inactive. Besides, the AC50 is 23.8 µM (active) in assay [2]; 11.3 µM (active) in assay [3]; 11.7 µM (active) in assay [5]; 13.3 µM (active) in assay [6]; 31.3 µM (active) in assay [10]; 13.5 µM (active) in [7]. In addition, the figures for the AC50 in assay [8] and in [9] were 21.5 µM (active) and 29.3 µM (active), respectively.
Take `CCSC(=O)N(CC(C)C)CC(C)C`: the result in [1], in [2], in [3], in assay [4], in assay [5] and in [10] was inactive. Moreover, the outcome in assay [7], in assay [8] and in assay [9] was inactive. In [6], the AC50 is 5.32 µM (active).
Turning to `S=C(S)NCCNC(=S)S.[Mn+2].[S-]C([S-])=NCCN=C([S-])[S-].[Zn+2]`, the AC50 in assay [1] is 4.17 µM (active) [middle of 4 runs]; in assay [2] it was 10.4 µM (active); in [8], 1.41 µM (active). In addition, the result in assay [1], in [2], in assay [3], in [4], in assay [5] and in [6] was inactive. The outcome in assay [10], in assay [8] and in assay [9] was inactive.
